Compounds with a hit are over-represented: about 7.9% of the library has one in this group of screens.
HCV inh = qHTS Assay for Inhibitors of Hepatitis C Virus (HCV); Huh7.5.1 HCVcc-Cre infection, luciferase reporter, 44 h; 3.4% of 340,000 active; Potency, µM (doses to about 41.8 µM), without a hit: at the top dose activity change, negative = inhibition, most hits filed as inhibitors; active = well fitted inhibition curve with a large enough effect; inconclusive = small, poorly fitted or top-dose-only effect, or another doubt; inactive = no such curve, though single readings can be large or run the other way; note: potency is the fitted concentration of half-maximal effect
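Compounds are dispensed onto cells plated 4 h earlier at 1,000 per well, with HCVcc-Cre virus (about 0.5 moi) added next. Following 44 h of culture, luminescent signal is measured for 15 sec after 15 min with substrate at room temperature.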
Lassa entry inh = qHTS for Inhibitors of binding or entry into cells for Lassa Virus; Lassa virus pseudotype entry inhibition, cell reporter; Potency, µM (top dose mostly 37.9 µM), for inactives: top-dose activity change, negative = inhibition, actives largely listed as inhibitors; 1.2% of 300,000 active; calls by dose curve; tested in HEK293 cells; note: potency is the fitted concentration of half-maximal effect; nearly all actives have a fitted effect of over 50% in size
HCMV inh = qHTS Assay for inhibitors of the human cytomegalovirus (HCMV); AID 1259415, 2018; activity change, negative = inhibition, % at 57.5 µM; 4.5% of 410,000 active; HFF cells, HCMV-luciferase reporter, 72 h; hits give low values; in the data active = activity change below about -60%; inconclusive = no clear call, values can overlap the other calls; inactive = above about -39%
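Two compound doses tested in HFFs infected with HCMV-luciferase, MOI 1 PFU/cell, 72 h at 37C. Lysate luminescence read with OneGlo; data normalized against buffer-only and 10uM Salinomycin inhibitor controls.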
MARV entry inh = qHTS for inhibitors of binding or entry into cells for Marburg Virus; Marburg virus pseudotyped entry inhibition, cell reporter; Potency, µM (series often up to 37.8 µM), inactives show at the top dose activity change, negative = inhibition, most hits filed as inhibitors; 1.8% of 300,000 active; calls by dose curve; tested in HEK293 cells; note: potency is the fitted concentration of half-maximal effect
FMDV inh = High Throughput Screening for Foot and Mouth Disease Virus Antivirals; AID 1159524, 2015; 1.2% of 410,000 active; FMDV antiviral cell-based qHTS; Potency, µM (titrated, usually from 57.9 µM), for inactives: top-dose activity change, negative = inhibition, hits mostly inhibitors; calls by dose curve; tested in HEK293T cells; note: read-out not given here; potency is the fitted concentration of half-maximal effect; nearly all actives have a fitted effect of over 45% in size
Starred values were filed as active, the others as inactive; ? = inconclusive; nt = no result shown; [ ] = another dose, or the depositor's remark. % is set by controls: 0 for no effect and ±100 for the full control effect.

SMILES	HCV inh	Lassa entry inh	HCMV inh	MARV entry inh	FMDV inh
O=C(NCCOc1ccc(F)cc1)c1ccccc1SCc1ccccc1	?	?	-62*	11µM*	-20%
CCSc1nnc(NC(=O)c2cc(=O)c3cc(C)ccc3o2)s1	nt	10%[46.1 µM]	21	5%[46.1 µM]	-18%
O=C(N/N=C\c1cc(Br)ccc1O)c1ccc(S(=O)(=O)N2CCCCC2)cc1	3.5µM*	?	-100*	?	-2%
O=C(c1ccc2nc(-c3ccco3)c(-c3ccco3)nc2c1)N1CCC2(CC1)OCCO2	7%	-6%	nt	4%	22%
CC(C)(C)NC(=O)CCN(/N=C/c1ccc([N+](=O)[O-])o1)C1=NS(=O)(=O)c2ccccc21	?	-2%	-95*	?	?
CCC1C/C(=C/c2ccco2)C(=O)/C(=C/c2ccco2)C1 (stereo not drawn)	?	-27%	nt	-40%	nt
COc1ccc(C(=O)Nc2nc3c(s2)Cc2cc(OC)ccc2-3)cc1	13µM*	11%[46.1 µM]	?	8%[46.1 µM]	10µM*
CC1CCCCN1Cc1c(O)ccc2c(=O)c(-c3ccccc3Cl)c(C(F)(F)F)oc12 (stereo not drawn)	nt	-4%[46.1 µM]	10	?	0%
COc1ccc2nc(N3CCN(C(=O)CS(=O)(=O)c4ccc(C)cc4)CC3)sc2c1	nt	-30%[46.1 µM]	-64*	nt	?
COc1ccc(N2CCN(C(=O)CCn3nc(C)c(S(=O)(=O)N4CCCC4)c3C)CC2)cc1	nt	-16%[46.1 µM]	?	nt	?
O=C(CCc1ccc(S(=O)(=O)NCCc2ccccc2)cc1)N1CCN(Cc2ccc3c(c2)OCO3)CC1	nt	nt	-89*	nt	nt
CCc1ccc(-c2cc(C)no2)cc1S(=O)(=O)NCc1ccccc1OC	-22%	nt	5	nt	50%
CC1=NNC(=O)/C1=C\c1cn(-c2ccccc2)nc1-c1ccc(Cl)cc1	?	?	-102*	?	10µM*
Cc1ccc(CSCC(=O)NCc2ccco2)cc1	1%	1.4µM*	-30	-11%	4%
Cc1ccc(C)c(N2CCN(C(=O)Cc3cn(C)c4ccccc34)CC2)c1	?	21µM*	17	18µM*	?
Cc1cc(NC2=CC(=O)C(=O)c3ccccc32)no1	?	?	-102*	?	?
CC(Nc1ccc(-c2nc(-c3ccncc3)no2)cc1[N+](=O)[O-])c1ccccc1 (stereo not drawn)	nt	8%[46.1 µM]	22	5%[46.1 µM]	-4%
CCc1ccc(NC(=O)c2cnn(-c3ccccc3)c2C2CCNCC2)cc1	28%	1%	?	-17%	-20%
O=[N+]([O-])c1ccc(NN=C2CC3CCC2C3)c([N+](=O)[O-])c1 (stereo not drawn)	nt	nt	11	nt	0%
CC(C)c1ccc(OCC(O)CNC(C)c2ccccc2)cc1 (stereo not drawn)	?	?	-23	?	-11%
CN(C(=O)c1ccccc1)C1c2c(ccc3ccccc23)OCC1CO (stereo not drawn)	0%	nt	?	nt	-13%
CCCn1c(Cc2ccccc2)n[nH]c1=S	6%	18%	47	-2%	10%
CS(=O)(=O)Nc1ccc(N2CCN(c3ccc(C(F)(F)F)cn3)CC2)nc1	11µM*	5%	?	-22%	?
N#C/C(=C(\O)Cc1ccccc1)c1nc2ccccc2[nH]1	-9%	-2%	2	-10%	11%
Cc1cc(C(C)(C)C)ccc1OCCCCN1CCCC1	22µM*	?	-30	?	-1%
SMILES	HCV inh	Lassa entry inh	HCMV inh	MARV entry inh	FMDV inh
COc1nc(Nc2ccc(O)cc2)nc(OC(C(F)(F)F)C(F)(F)F)n1	?	?	?	9%	?
O=C(/C=C/c1ccc(OC(F)F)cc1)Nc1cccc(S(=O)(=O)NC2=NCCCCC2)c1	?	10µM*	-69*	?	?
CCOc1ccccc1C(=O)N[C@H](C(=O)OCc1csc(CC(=O)Nc2ccc(C)cc2)n1)C(C)C	11µM*	?	21	?	?
COc1cc(C2CC(c3cccs3)=NN2C(=O)CCl)ccc1OC(F)F (stereo not drawn)	11µM*	?	-97*	?	16µM*
Cc1cncn1CCc1nc2c3ccccc3nc(SCC(=O)Nc3ccccc3F)n2n1	nt	9%[46.1 µM]	-67*	nt	-9%
CCCC(C)C(=O)Nc1ccc(Cl)cc1Cl (stereo not drawn)	-22%	0%	-78*	0%	3%
CC(C)(C)C(=O)NC(=S)NNC(=O)c1ccc(-c2ccccc2)cc1	6.3µM*	nt	nt	nt	-14%
O=C(CCSc1ccc(Cl)cc1)c1ccco1	?	nt	-64*	nt	-12%
COc1ccc(COC(=O)N/C=C/c2ccco2)cc1	4%	1.2µM*	-12	2%[46.1 µM]	10%
COc1ccc(C(=O)C=Cc2ccc3c(c2)OCO3)cc1OC	nt	nt	6	nt	7%
COC(=O)C1=C(C)N=C2S[C@H](C)C(=O)N2[C@@H]1/C=C\c1ccccc1OC	nt	nt	nt	2%	nt
Cc1cccc(C(=O)N2CCc3cc(CNC(=O)COc4ccc(Cl)cc4)ccc32)c1	nt	?	20	nt	-18%
CCn1c(S[C@@H](C)C(=O)O)nc2sc3c(c2c1=O)CCC3	nt	nt	nt	10%[46.1 µM]	nt
COc1ccc(-c2csc(NC(=O)C3CC(=O)N(Cc4ccccc4)C3)n2)cc1OC (stereo not drawn)	?	-18%	12	?	32µM*
COC(=O)CN1C(=O)[C@@H]2[C@H](C1=O)[C@@H]1CC(C(=O)OC)=C[C@@H](C(=O)OC)[C@@H]3C1=C(C(=O)[C@@]3(C)NC(=O)c1ccccc1)[C@@H]2C	-21%	nt	-66*	nt	-9%
CCn1cc(CCC(=O)NCc2ccccc2OC)c2ccccc21	10µM*	2%[46.1 µM]	3	nt	7%
Cc1cc(-c2nc3ncccc3o2)ccc1NC(=O)c1ccc(Cl)cc1	nt	-1%[46.1 µM]	-6	4%[46.1 µM]	-18%
COc1ccc(Sc2ncnc3onc(C)c23)cc1	15%	nt	-12	nt	4%
Cc1ccc(-c2cc(NC(=O)COc3ccc(Cl)cc3C)on2)cc1	nt	13%[46.1 µM]	50	28%[46.1 µM]	16%
Cc1ccnc(NC(=O)c2cc3ccccc3o2)c1	-26%	?	-5	1.1µM*	28µM*
O=C1C=CC(=O)N1CCNc1ncc(C(F)(F)F)cc1Cl	?	?	-96*	?	32µM*
CC1(C)SC(=S)N(NC(=O)Nc2cccc3ccccc23)C1N(O)C(=O)Nc1ccccc1 (stereo not drawn)	?	-27%	-75*	?	0%
